Measurements reported in paper PMC11006913.

How the values were obtained:
Assay in all cases: PBM; 200 nM protein, PBS
Conditions in all cases: dsDNA, one strand shown
HESX1 [1] = molecular target: HESX1 (Homo sapiens, UniProt Q9UBX0 95-180, R165K)
SHOX [2] = molecular target: SHOX (Homo sapiens, UniProt O15266 103-189)
ALX4 = ALX4 (Homo sapiens, UniProt Q9H161 200-286, Q225E)
HESX1 [3] = molecular target: HESX1 (Homo sapiens, UniProt Q9UBX0 95-180)
MSX2 = MSX2 (Homo sapiens, UniProt P35548 130-214, R199I)
MSX2, sequence (P35548 130-214 R199I): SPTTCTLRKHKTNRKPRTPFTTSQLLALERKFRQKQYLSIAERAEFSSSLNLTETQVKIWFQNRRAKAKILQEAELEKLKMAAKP

ALX1 [4] = molecular target: ALX1 (Homo sapiens, UniProt Q15699 118-204, L144V)
ALX1 (Homo sapiens, UniProt Q15699 118-204, L144V), sequence (Q15699 118-204 L144V): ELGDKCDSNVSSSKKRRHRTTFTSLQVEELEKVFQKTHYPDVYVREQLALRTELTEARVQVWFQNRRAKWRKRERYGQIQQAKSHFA

ALX3 [5] = molecular target: ALX3 (Homo sapiens, UniProt O95076 139-225, N203Q)
ALX3 (Homo sapiens, UniProt O95076 139-225, N203Q), sequence (O95076 139-225 N203Q): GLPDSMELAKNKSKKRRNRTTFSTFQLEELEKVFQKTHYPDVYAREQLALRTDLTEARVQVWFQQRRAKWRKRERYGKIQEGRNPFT

SHOX [6] = molecular target: SHOX (Homo sapiens, UniProt O15266 103-189, R173C)
SHOX (Homo sapiens, UniProt O15266 103-189, R173C), sequence (O15266 103-189 R173C): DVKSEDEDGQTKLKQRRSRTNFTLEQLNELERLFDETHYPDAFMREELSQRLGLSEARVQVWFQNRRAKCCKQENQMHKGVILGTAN

ALX1 [7] = molecular target: ALX1 (Homo sapiens, UniProt Q15699 118-204, L144R)
ALX1 (Homo sapiens, UniProt Q15699 118-204, L144R), sequence (Q15699 118-204 L144R): as the sequence (Q15699 118-204 L144V) above, with V27R counted along it

ALX3 [8] = molecular target: ALX3 (Homo sapiens, UniProt O95076 139-225)
ALX3 (Homo sapiens, UniProt O95076 139-225), sequence (O95076 139-225): as the sequence (O95076 139-225 N203Q) above, with Q65N counted along it

PROP1 [9] = molecular target: PROP1 (Homo sapiens, UniProt O75360 56-141)
PROP1 (Homo sapiens, UniProt O75360 56-141), sequence (O75360 56-141): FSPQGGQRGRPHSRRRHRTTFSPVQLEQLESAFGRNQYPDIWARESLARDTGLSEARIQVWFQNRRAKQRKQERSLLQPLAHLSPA

HESX1 [10] = molecular target: HESX1 (Homo sapiens, UniProt Q9UBX0 95-180, R109Q)
HESX1 (Homo sapiens, UniProt Q9UBX0 95-180, R109Q), sequence (Q9UBX0 95-180 R109Q): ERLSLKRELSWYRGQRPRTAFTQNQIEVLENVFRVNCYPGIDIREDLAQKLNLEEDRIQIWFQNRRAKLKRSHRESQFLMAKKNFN

PROP1 [11] = molecular target: PROP1 (Homo sapiens, UniProt O75360 56-141, R99H)
PROP1 (Homo sapiens, UniProt O75360 56-141, R99H), sequence (O75360 56-141 R99H): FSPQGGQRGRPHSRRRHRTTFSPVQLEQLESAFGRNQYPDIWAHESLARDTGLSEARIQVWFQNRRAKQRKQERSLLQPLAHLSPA

ALX3 [12] = molecular target: ALX3 (Homo sapiens, UniProt O95076 139-225, L168Q)
ALX3 (Homo sapiens, UniProt O95076 139-225, L168Q), sequence (O95076 139-225 L168Q): as the sequence (O95076 139-225 N203Q) above, with L30Q, Q65N counted along it

HESX1 [13] = molecular target: HESX1 (Homo sapiens, UniProt Q9UBX0 95-180, P111T)
HESX1 (Homo sapiens, UniProt Q9UBX0 95-180, P111T), sequence (Q9UBX0 95-180 P111T): as the sequence (Q9UBX0 95-180 R109Q) above, with Q15R, P17T counted along it

ALX3 [14] = molecular target: ALX3 (Homo sapiens, UniProt O95076 139-225, L168V)
ALX3 (Homo sapiens, UniProt O95076 139-225, L168V), sequence (O95076 139-225 L168V): as the sequence (O95076 139-225 N203Q) above, with L30V, Q65N counted along it

PROP1 [15] = molecular target: PROP1 (Homo sapiens, UniProt O75360 56-141, F88S)
PROP1 (Homo sapiens, UniProt O75360 56-141, F88S), sequence (O75360 56-141 F88S): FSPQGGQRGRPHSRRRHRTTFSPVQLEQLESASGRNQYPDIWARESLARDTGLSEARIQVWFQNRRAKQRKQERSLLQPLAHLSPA

HESX1 [16] = molecular target: HESX1 (Homo sapiens, UniProt Q9UBX0 95-180, F115L)
HESX1 (Homo sapiens, UniProt Q9UBX0 95-180, F115L), sequence (Q9UBX0 95-180 F115L): as the sequence (Q9UBX0 95-180 R109Q) above, with Q15R, F21L counted along it

ALX1 [17] = molecular target: ALX1 (Homo sapiens, UniProt Q15699 118-204)
ALX1 (Homo sapiens, UniProt Q15699 118-204), sequence (Q15699 118-204): as the sequence (Q15699 118-204 L144V) above, with V27L counted along it

ALX3 [18] = molecular target: ALX3 (Homo sapiens, UniProt O95076 139-225, N203S)
ALX3 (Homo sapiens, UniProt O95076 139-225, N203S), sequence (O95076 139-225 N203S): as the sequence (O95076 139-225 N203Q) above, with Q65S counted along it

HESX1 (Homo sapiens, UniProt Q9UBX0 95-180), sequence (Q9UBX0 95-180): as the sequence (Q9UBX0 95-180 R109Q) above, with Q15R counted along it
ALX4, sequence (Q9H161 200-286 Q225E): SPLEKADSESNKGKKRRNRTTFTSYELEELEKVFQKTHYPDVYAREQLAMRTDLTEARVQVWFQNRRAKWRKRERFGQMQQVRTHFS
SHOX (Homo sapiens, UniProt O15266 103-189), sequence (O15266 103-189): as the sequence (O15266 103-189 R173C) above, with C71R counted along it
HESX1 (Homo sapiens, UniProt Q9UBX0 95-180, R165K), sequence (Q9UBX0 95-180 R165K): as the sequence (Q9UBX0 95-180 R109Q) above, with Q15R, R71K counted along it

| Sequence | binding signal (HESX1 [1]) | binding signal (SHOX [2]) | binding signal (ALX4) | binding signal (HESX1 [3]) | binding signal (MSX2) | binding signal (ALX1 [4]) | binding signal (ALX3 [5]) | binding signal (SHOX [6]) | binding signal (ALX1 [7]) | binding signal (ALX3 [8]) | binding signal (PROP1 [9]) | binding signal (HESX1 [10]) | binding signal (PROP1 [11]) | binding signal (ALX3 [12]) | binding signal (HESX1 [13]) | binding signal (ALX3 [14]) | binding signal (PROP1 [15]) | binding signal (HESX1 [16]) | binding signal (ALX1 [17]) | binding signal (ALX3 [18]) |
| --- | --- | --- | --- | --- | --- | --- | --- | --- | --- | --- | --- | --- | --- | --- | --- | --- | --- | --- | --- | --- |
| TAATTGGA | 13.4 upbm affinity estimate (log intensity, higher = more binding, comparable within an allelic series) | 12.6 upbm affinity estimate (log intensity, higher = more binding, comparable within an allelic series) | 13.7 upbm affinity estimate (log intensity, higher = more binding, comparable within an allelic series) | 13.3 upbm affinity estimate (log intensity, higher = more binding, comparable within an allelic series) | 13 upbm affinity estimate (log intensity, higher = more binding, comparable within an allelic series) | 12 upbm affinity estimate (log intensity, higher = more binding, comparable within an allelic series) | 8.38 upbm affinity estimate (log intensity, higher = more binding, comparable within an allelic series) | 9.96 upbm affinity estimate (log intensity, higher = more binding, comparable within an allelic series) | 11.7 upbm affinity estimate (log intensity, higher = more binding, comparable within an allelic series) | 12.7 upbm affinity estimate (log intensity, higher = more binding, comparable within an allelic series) | 11.8 upbm affinity estimate (log intensity, higher = more binding, comparable within an allelic series) | 9.97 upbm affinity estimate (log intensity, higher = more binding, comparable within an allelic series) | 12 upbm affinity estimate (log intensity, higher = more binding, comparable within an allelic series) | 10.9 upbm affinity estimate (log intensity, higher = more binding, comparable within an allelic series) | 11.9 upbm affinity estimate (log intensity, higher = more binding, comparable within an allelic series) | 10.3 upbm affinity estimate (log intensity, higher = more binding, comparable within an allelic series) | 7.7 upbm affinity estimate (log intensity, higher = more binding, comparable within an allelic series) | 8.04 upbm affinity estimate (log intensity, higher = more binding, comparable within an allelic series) | 12.7 upbm affinity estimate (log intensity, higher = more binding, comparable within an allelic series) | 8.55 upbm affinity estimate (log intensity, higher = more binding, comparable within an allelic series) |
| CAATTAGA | 12.3 upbm affinity estimate (log intensity, higher = more binding, comparable within an allelic series) | 11.9 upbm affinity estimate (log intensity, higher = more binding, comparable within an allelic series) | 12.8 upbm affinity estimate (log intensity, higher = more binding, comparable within an allelic series) | 12.5 upbm affinity estimate (log intensity, higher = more binding, comparable within an allelic series) | 12.6 upbm affinity estimate (log intensity, higher = more binding, comparable within an allelic series) | 11.4 upbm affinity estimate (log intensity, higher = more binding, comparable within an allelic series) | 8.27 upbm affinity estimate (log intensity, higher = more binding, comparable within an allelic series) | 9.38 upbm affinity estimate (log intensity, higher = more binding, comparable within an allelic series) | 11.1 upbm affinity estimate (log intensity, higher = more binding, comparable within an allelic series) | 12.4 upbm affinity estimate (log intensity, higher = more binding, comparable within an allelic series) | 11.4 upbm affinity estimate (log intensity, higher = more binding, comparable within an allelic series) | 8.75 upbm affinity estimate (log intensity, higher = more binding, comparable within an allelic series) | 11.4 upbm affinity estimate (log intensity, higher = more binding, comparable within an allelic series) | 10.4 upbm affinity estimate (log intensity, higher = more binding, comparable within an allelic series) | 10.9 upbm affinity estimate (log intensity, higher = more binding, comparable within an allelic series) | 9.72 upbm affinity estimate (log intensity, higher = more binding, comparable within an allelic series) | 7.51 upbm affinity estimate (log intensity, higher = more binding, comparable within an allelic series) | 7.65 upbm affinity estimate (log intensity, higher = more binding, comparable within an allelic series) | 12.2 upbm affinity estimate (log intensity, higher = more binding, comparable within an allelic series) | 8.34 upbm affinity estimate (log intensity, higher = more binding, comparable within an allelic series) |
| AACTAATT | 11.5 upbm affinity estimate (log intensity, higher = more binding, comparable within an allelic series) | 11.5 upbm affinity estimate (log intensity, higher = more binding, comparable within an allelic series) | 12.7 upbm affinity estimate (log intensity, higher = more binding, comparable within an allelic series) | 11.5 upbm affinity estimate (log intensity, higher = more binding, comparable within an allelic series) | 12.2 upbm affinity estimate (log intensity, higher = more binding, comparable within an allelic series) | 11.5 upbm affinity estimate (log intensity, higher = more binding, comparable within an allelic series) | 8.44 upbm affinity estimate (log intensity, higher = more binding, comparable within an allelic series) | 9.12 upbm affinity estimate (log intensity, higher = more binding, comparable within an allelic series) | 11.2 upbm affinity estimate (log intensity, higher = more binding, comparable within an allelic series) | 12.4 upbm affinity estimate (log intensity, higher = more binding, comparable within an allelic series) | 11.2 upbm affinity estimate (log intensity, higher = more binding, comparable within an allelic series) | 8.89 upbm affinity estimate (log intensity, higher = more binding, comparable within an allelic series) | 11.1 upbm affinity estimate (log intensity, higher = more binding, comparable within an allelic series) | 10.3 upbm affinity estimate (log intensity, higher = more binding, comparable within an allelic series) | 10.3 upbm affinity estimate (log intensity, higher = more binding, comparable within an allelic series) | 9.88 upbm affinity estimate (log intensity, higher = more binding, comparable within an allelic series) | 7.84 upbm affinity estimate (log intensity, higher = more binding, comparable within an allelic series) | 7.81 upbm affinity estimate (log intensity, higher = more binding, comparable within an allelic series) | 12.3 upbm affinity estimate (log intensity, higher = more binding, comparable within an allelic series) | 8.58 upbm affinity estimate (log intensity, higher = more binding, comparable within an allelic series) |
| CAATTACA | 11.6 upbm affinity estimate (log intensity, higher = more binding, comparable within an allelic series) | 11.4 upbm affinity estimate (log intensity, higher = more binding, comparable within an allelic series) |  | 11.9 upbm affinity estimate (log intensity, higher = more binding, comparable within an allelic series) | 12.5 upbm affinity estimate (log intensity, higher = more binding, comparable within an allelic series) |  |  | 9.07 upbm affinity estimate (log intensity, higher = more binding, comparable within an allelic series) |  |  |  | 8.6 upbm affinity estimate (log intensity, higher = more binding, comparable within an allelic series) | 10.8 upbm affinity estimate (log intensity, higher = more binding, comparable within an allelic series) |  | 10.2 upbm affinity estimate (log intensity, higher = more binding, comparable within an allelic series) |  |  | 7.44 upbm affinity estimate (log intensity, higher = more binding, comparable within an allelic series) |  |  |
| AATTAAGG | 11.4 upbm affinity estimate (log intensity, higher = more binding, comparable within an allelic series) | 11.7 upbm affinity estimate (log intensity, higher = more binding, comparable within an allelic series) | 12.8 upbm affinity estimate (log intensity, higher = more binding, comparable within an allelic series) | 11.4 upbm affinity estimate (log intensity, higher = more binding, comparable within an allelic series) |  |  | 8.39 upbm affinity estimate (log intensity, higher = more binding, comparable within an allelic series) | 9.49 upbm affinity estimate (log intensity, higher = more binding, comparable within an allelic series) |  | 12.2 upbm affinity estimate (log intensity, higher = more binding, comparable within an allelic series) | 11 upbm affinity estimate (log intensity, higher = more binding, comparable within an allelic series) | 8.76 upbm affinity estimate (log intensity, higher = more binding, comparable within an allelic series) | 10.8 upbm affinity estimate (log intensity, higher = more binding, comparable within an allelic series) | 10.4 upbm affinity estimate (log intensity, higher = more binding, comparable within an allelic series) | 10.3 upbm affinity estimate (log intensity, higher = more binding, comparable within an allelic series) | 9.9 upbm affinity estimate (log intensity, higher = more binding, comparable within an allelic series) | 7.57 upbm affinity estimate (log intensity, higher = more binding, comparable within an allelic series) | 7.55 upbm affinity estimate (log intensity, higher = more binding, comparable within an allelic series) |  | 8.48 upbm affinity estimate (log intensity, higher = more binding, comparable within an allelic series) |
